Drawing on PubChem BioAssay (Tox21), this text covers Potency and outcome for twelve compounds.

Experiment [1] can be described thus: qHTS assay to identify small molecule agonists of the vitamin D receptor (VDR) signaling pathway - cell viability counter screen (AID 743224). Further: nearly all actives have a fitted effect of over 50% in size. The method in brief:
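VDR-bla cell line, quantitative HTS format; 16 h compound incubation (37C, 5% CO2); ATP-based CellTiter-Glo luminescence measured in the reporter assay wells.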
A general note: Quantitative high-throughput screening tests each substance at several concentrations.

Experiment [2] is described as follows: qHTS assay to identify small molecule agonists of the NFkB signaling pathway - cell viability counter screen (AID 1159515; calls by dose curve; further: nearly all actives have a fitted effect of over 55% in size). The method in brief: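 Viability in NFkB-bla ME-180 cells was measured by CellTiter-Glo luminescence, 30 min room temperature, in wells already treated 5 hr with compounds and read for reporter FRET.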
Experiment [3] is described as follows: qHTS assay to identify small molecule agonists of the endoplasmic reticulum stress response signaling pathway (AID 1159516; active means well fitted activation curve with a large enough effect in the signal ratio in the repeat runs, not every such curve was filed as active; the % refers to the signal ratio). The method in brief: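 ER stress element reporter (bla) in HeLa. 1,500 cells/well, overnight attachment; 5 hr compound; 2 hr RT substrate; dual-emission fluorescence.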
Experiment [4] is described as follows: qHTS assay to identify small molecule agonists of the endoplasmic reticulum stress response signaling pathway - cell viability counter screen (AID 1159517; calls by dose curve;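 further: HeLa cells carrying an ER stress response element beta-lactamase reporter; nearly all actives have a fitted effect of over 50% in size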). An outline of the steps:
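HeLa cells carrying an ESRE-driven beta-lactamase reporter receive compound for 5 hr at 37 C. Cell viability is then gauged with CellTiter-Glo by luminescence, 30 min at room temperature.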

Experiment [5] deals with Nuclear receptor ROR-gamma (Homo sapiens) (UniProt P51449). As to the kind of experiment: qHTS assay to identify small molecule antagonists of the retinoid-related orphan receptor gamma (ROR-gamma) signaling pathway (AID 1159521; further: nearly all actives have a fitted effect of over 50% in size; further: potency means the concentration at half of the fitted maximal effect). An outline of the steps:
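Tet-on ROR-gamma CHO cells with ROR response element-luciferase reporter; compounds added 2 hr before 1 uM doxycycline induction, then 16 hr at 37 C. Antagonism scored as decreased ONE-Glo luminescence.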

Experiment [6] in a line: qHTS assay to identify small molecule agonists of the AP-1 signaling pathway - cell viability counter screen (AID 1159525; calls by dose curve; further: nearly all actives have a fitted effect of over 55% in size; further: potency means the concentration at half of the fitted maximal effect). The method in brief:
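Luminescent ATP readout (Cell Titer Glo, 30 min RT), normalised to DMSO and tetra n-octyl ammonium bromide controls. Cells were ME-180 AP-1-bla in 0.5% dialyzed FBS Opti-MEM, with a 5 h, 37 °C compound exposure.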

The nature of experiment [7]: qHTS assay to identify small molecule agonists of the AP-1 signaling pathway (AID 1159526; calls by dose curve).
Experiment [8] is described as follows: qHTS assay to identify small molecule antagonists of the retinoid acid receptor (RAR) signaling pathway - cell viability counter screen (AID 1159551). Further: nearly all actives have a fitted effect of over 35% in size. An outline of the steps:
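Following overnight attachment, C3RL4 reporter cells received DMSO-dissolved compounds and then retinol (1 uM final). Six hours later at 37 C, ATP content was measured by CellTiter-Glo luminescence.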

Experiment [9] in a line: qHTS assay to identify small molecule agonists of the retinoic acid receptor (RAR) signaling pathway (AID 1159553). Further: potency means the concentration at half of the fitted maximal effect. The settings on record: C3RL4 RARE luciferase reporter, agonist, 6 h; activation: at 73.3 µM (top of the series) unless noted. The method in brief:
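Cell line C3RL4, RARE luciferase reporter. Treatment: compounds in DMSO, 6 hr, 37 C, 5% CO2, after overnight plating. Detection: luminescence, 30 min RT after reagent.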

Experiment [10] in a line: qHTS assay to identify small molecule agonists of the RXR signaling pathway - cell viability counter screen (AID 1159529). Further: nearly all actives have a fitted effect of over 50% in size. Further: potency means the concentration at half of the fitted maximal effect. The method in brief: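 RXR-alpha-UAS-bla HEK 293T cells in medium with 2% charcoal-stripped FBS were pre-incubated 5 hr, then compound-treated 16 hr at 37 C. Viability was read by CellTiter-Glo luminescence in the same wells as the beta-lactamase assay, with tetraoctyl ammonium bromide as positive control.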

The nature of experiment [11]: qHTS assay to identify small molecule antagonists of the vitamin D receptor (VDR) signaling pathway - cell viability counter screen (AID 743225). Further: nearly all actives have a fitted effect of over 50% in size. An outline of the steps:
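VDR-UAS-bla HEK 293T cells were plated and incubated 4 h at 37C, then dosed with compound plus 3 nM (final) 1-alpha,25-dihydroxyvitamin D3 for 16 h. After the 2 h beta-lactamase read, viability in the same wells was read as CellTiter-Glo luminescence after 30 min at room temperature.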

Experiment [12] in a line: qHTS assay to identify small molecule antagonists of the retinoic acid receptor (RAR) signaling pathway (AID 1159552; further: nearly all actives have a fitted effect of over 50% in size; further: potency means the concentration at half of the fitted maximal effect). The method in brief:
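Retinol signaling pathway inhibitors screened in C3RL4 RARE-luciferase reporter cells seeded overnight at 37 C, then compounds added with 1 uM (final) retinol as pathway substrate. After 6 hr at 37 C, luciferase luminescence read after 30 min at room temperature.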

Experiment [13] can be described thus: qHTS assay to identify small molecule antagonists of the estrogen related receptor (ERR) signaling pathway - cell viability counter screen (AID 1224818). The method in brief:
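Here, ERR cells are plated at 2,000 cells per well, allowed 6 h to attach, and treated with compounds in DMSO for 17.5 h at 37 C. CellTiter-Fluor is then added and fluorescence read after 30 min.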

Experiment [14] can be described thus: qHTS assay to identify small molecule antagonists of the estrogen related receptor (ERR) signaling pathway (AID 1224819). An outline of the steps: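 LOPAC library screened for antagonism as reduced One-Glo luminescence in ERR reporter cells (2,000/well). Compounds were added after 6 h pre-incubation and left 18 h at 37C; reading followed a 30 min room-temperature reagent step.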

A short description of experiment [15]: qHTS assay to identify small molecule agonists of the estrogen related receptor (ERR) signaling pathway (AID 1224820). The method in brief: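 Cells: ERR line from NTP, 2,000/well. Pre-incubation 6 h, 37 C/5% CO2. Compound (DMSO) pin transfer, 18 h 37 C. One-Glo, 30 min RT, luminescence.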
For experiment [16], the system named is estrogen-related receptor alpha (ERRalpha) with PGC-1alpha coactivator, human. As to the kind of experiment: qHTS assay to identify small molecule antagonists of the estrogen related receptor signaling pathway with the pleiotropic PPARgamma coactivator (PGC) (AID 1224821; calls by dose curve). An outline of the steps:
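Luminescent read-out (One-Glo, 30 min at room temperature) following 18 h treatment of PGC/ERR cells at 37 C with compounds delivered in DMSO. Cells had settled 6 h at 37 C/5% CO2 before dosing.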

The nature of experiment [17]: qHTS assay to identify small molecule antagonists of the estrogen related receptor signaling pathway with the pleiotropic PPARgamma coactivator (PGC) cell viability counter screen (AID 1224822). An outline of the steps: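 qHTS format, DMSO compound stocks pin-transferred onto PGC/ERR cells 6 h after plating; 17.5 h exposure at 37 C, then CellTiter-Fluor fluorescence.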

The nature of experiment [18]: qHTS assay to identify small molecule agonists of the estrogen related receptor signaling pathway with the pleiotropic PPARgamma coactivator (PGC) (AID 1224823). An outline of the steps: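 Steps: plate PGC/ERR cells at 2,000 cells/well; incubate 6 h, 37 C/5% CO2; pin-transfer compounds (DMSO); incubate 18 h, 37 C; add One-Glo; 30 min RT; read luminescence.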
Experiment [19] is described as follows: qHTS assay to identify small molecule antagonists of the retinoid-related orphan receptor gamma (ROR-gamma) signaling pathway - cell viability counter screen (AID 1159520). Further: nearly all actives have a fitted effect of over 50% in size. The method in brief:
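Cytotoxicity was read from cellular ATP (CellTiter-Glo luminescence) after 16 hr at 37 C with 1 uM doxycycline induction. The inducer was added 2 hr after compound transfer to Tet-on ROR gamma CHO cells.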

In experiment [20] the target is Retinoic acid receptor RXR-alpha (Homo sapiens) (UniProt P19793). As to the kind of experiment: qHTS assay to identify small molecule agonists of the RXR signaling pathway (AID 1159527; calls by dose curve; further: nearly all actives have a fitted effect of over 35% in size). The method in brief:
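GeneBLAzer RXR-alpha-UAS-bla HEK 293T cells in 2% charcoal-stripped FBS medium were exposed to compounds for 16 hr at 37 C in agonist mode. Beta-lactamase reporter read as 460/530 nm FRET ratio after 2 hr substrate loading.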

Results filed as inconclusive are left out. A number with no mark means an inactive call. Activity calls are given as the source filed them. Unless noted, the call rests on the fitted dose curve; in most records, active means well fitted curve in the direction sought with a large enough effect in the repeat runs; inconclusive means weak or mixed curves; inactive means no such curve, though single readings can be large; an effect the other way counts as inactive or inconclusive.

Chain of Retinoic acid receptor RXR-alpha (Homo sapiens) (P19793 whole entry, looked up): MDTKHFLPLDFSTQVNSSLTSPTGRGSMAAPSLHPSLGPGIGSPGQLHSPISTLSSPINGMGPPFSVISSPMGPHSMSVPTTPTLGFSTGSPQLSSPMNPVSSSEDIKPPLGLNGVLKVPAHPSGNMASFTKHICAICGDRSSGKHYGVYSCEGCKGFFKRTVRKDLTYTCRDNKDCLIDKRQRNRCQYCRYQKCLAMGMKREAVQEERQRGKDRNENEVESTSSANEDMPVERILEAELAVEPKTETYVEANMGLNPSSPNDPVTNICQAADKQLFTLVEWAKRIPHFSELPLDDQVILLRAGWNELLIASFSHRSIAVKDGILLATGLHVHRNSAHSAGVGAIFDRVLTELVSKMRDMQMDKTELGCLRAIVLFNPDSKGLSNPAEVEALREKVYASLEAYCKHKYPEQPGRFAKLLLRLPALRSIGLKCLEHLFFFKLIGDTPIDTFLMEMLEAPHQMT

With `COc1c(C)c2c(c(O)c1C/C=C(\C)CCC(=O)OCCN1CCOCC1)C(=O)OC2`, the Potency result in experiment [1], in experiment [2], in [3], in experiment [4], in experiment [6] and in experiment [7] was “inactive” in each case. In addition, the Potency result in experiment [8] and in experiment [9] was “inactive” each time. For the same compound, the Potency in experiment [5] was 0.237 µM (active).

As for `S=C([S-])NCCNC(=S)[S-].S=C([S-])NCCNC(=S)[S-].[Mn+2].[Zn+2]`, the Potency result in experiment [2], in [3], in experiment [4], in experiment [6], in experiment [10] and in [8] was “inactive” in each case.

Regarding `C/C=C/C=C/COC(=O)C(C)C`, the Potency entry in experiment [1], in experiment [11], in experiment [2], in [3], in experiment [4] and in experiment [6] was “inactive” in each case. Further, the Potency entry in experiment [7] and in experiment [10] was “inactive” throughout. Further, the Potency in experiment [12] was 27.3 µM (active).

Turning to `CCCCCC(C)OC(=O)COc1ccc(Cl)c2cccnc12` (stereo not drawn), the Potency entry in [11], in experiment [2], in experiment [3], in experiment [4], in experiment [5] and in experiment [8] was “inactive” throughout. For the same compound, the Potency entry in experiment [9] is “inactive”. The Potency in experiment [6] was 34.7 µM (active); in [10], 11 µM (active).

For the compound `O=[N+]([O-])c1ccc(O)cc1C(F)(F)F`, the Potency entry in experiment [2], in experiment [3], in [4], in experiment [6], in [7] and in [8] was “inactive” throughout. In addition, in [9], the Potency result was “inactive”. Besides, the Potency in experiment [5] was 7.7 µM (active).

For the compound `COc1ccc2cc1Oc1ccc(cc1)C[C@H]1c3c(cc4c(c3Oc3cc5c(cc3OC)CCN(C)[C@@H]5C2)OCO4)CCN1C`, the Potency result in experiment [2], in [3], in experiment [4], in [6] and in experiment [9] was “inactive” throughout. Besides, the results for the Potency in experiment [10] and in [12] were 23.9 µM (active) and 4.22 µM (active), respectively.

Take `COc1ccc(-c2coc3cc(O)ccc3c2=O)cc1`: the Potency entry in experiment [1], in [11], in [2], in experiment [3], in [4] and in experiment [6] was “inactive” in each case. Besides, the Potency result in experiment [7], in experiment [10], in [8] and in experiment [12] was “inactive” each time. The Potency in experiment [9] is 0.486 µM (active).

In the case of `c1ccc(SSc2ccccc2)cc1`, the Potency result in experiment [1], in [11], in experiment [2], in experiment [3], in experiment [4] and in experiment [5] was “inactive” each time. For the same compound, the Potency entry in experiment [6] and in experiment [8] was “inactive” each time.

For `CCCCN(CCCC)CC(O)c1cc(Cl)cc2c1-c1ccc(Cl)cc1/C2=C/c1ccc(Cl)cc1` (stereo not drawn), the Potency entry in experiment [2], in experiment [3], in experiment [4], in [6], in experiment [8] and in experiment [9] was “inactive” throughout. In addition, the Potency entry in [14], in experiment [16] and in experiment [17] was “inactive” throughout. Moreover, in experiment [5], the Potency is 29.8 µM (active). Besides, the outcome in [13], in experiment [15] and in experiment [18] was inactive.

Turning to `COC(=O)Nc1nc2ccc(C(=O)c3ccccc3)cc2[nH]1`, the Potency result in experiment [1], in experiment [11], in experiment [2], in experiment [3], in [4] and in experiment [5] was “inactive” throughout. Also, the Potency result in [6], in experiment [8] and in [9] was “inactive” throughout.

On to `c1ccc(C(O[C@@H]2CCCN(CCc3ccc4c(c3)OCO4)C2)c2ccccc2)cc1`, for which the Potency entry in experiment [2], in [3], in experiment [4], in experiment [10] and in experiment [8] was “inactive” each time. The Potency in experiment [5] was 61.1 µM (active).

Take `O=C(O)c1ccc2cc(C(=O)O)ccc2c1`: the Potency entry in experiment [1], in experiment [11], in experiment [2], in experiment [3], in [19] and in experiment [5] was “inactive” each time. The Potency result in [6], in experiment [7], in experiment [20], in experiment [10], in experiment [8] and in experiment [12] was “inactive” in each case. The Potency result in experiment [9] was “inactive”.
